Assay outcomes deposited in PubChem by National Center for Advancing Translational Sciences (NCATS).
CHX counter = Cycloheximide Counterscreen for Small Molecule Inhibitors of Shiga Toxin; max response, %; cell reporter, cycloheximide protein synthesis inhibition counterscreen; 12% of 300,000 active; in the data active = max response mostly above about 13%, no sharp cut-off; inactive = mostly below about 14%; note: read at 38.3 µM for the half of the compounds with a filed dose; 0% is about no effect
LASV entry inh = qHTS for Inhibitors of binding or entry into cells for Lassa Virus | 1.2% of 300,000 active | Potency, µM (highest dose often 37.9 µM), for inactives: top-dose activity change, negative = inhibition, usual class: inhibitors | Lassa virus pseudotype entry inhibition, cell reporter; calls by dose curve; tested in HEK293 cells; note: potency is the fitted concentration of half-maximal effect; % is set by controls: 0 for no effect and ±100 for the full control effect; nearly all actives have a fitted effect of over 50% in size
Shiga inhibitor = A qHTS for Small Molecule Inhibitors of Shiga Toxin; inhibition, % at 38.7 µM; AID 2315, 2010; Vero cells, Shiga toxin protein synthesis inhibition reporter; 9.2% of 290,000 active; in the data active = inhibition mostly above about 28%, no sharp cut-off; inactive = mostly below about 43%; note: 0% is about no effect
Marburg entry inh = qHTS for inhibitors of binding or entry into cells for Marburg Virus | Marburg virus pseudotyped entry inhibition, cell reporter | Potency, µM (titrated, usually from 37.8 µM), inactives show top-dose activity change, negative = inhibition, most hits filed as inhibitors | 1.8% of 300,000 active | AID 540276, 2011; calls by dose curve; tested in HEK293 cells; note: potency is the fitted concentration of half-maximal effect; % is set by controls: 0 for no effect and ±100 for the full control effect
* = called active by the depositor; ? = inconclusive; . = no result shown; [ ] = remark or other dose. Shown are actives, neighbours in structure and some others; about 12% of the full set was active somewhere.

SMILES	CHX counter	LASV entry inh	Shiga inhibitor	Marburg entry inh
Oc1ccc2ccc3[nH]cnc3c2c1	52.9*	.	74.1*	.
COc1ccc(F)cc1C(=O)C1CCCN(Cc2c[nH]c3ccccc23)C1 (stereo unspecified)	-2.7	.	4.3	.
Cc1nn2cc(-c3ccccc3)nc2s1	32.0*	?	59.0	?
CCc1nnc(NC(=O)C(c2ccccc2)c2ccccc2)s1	-4.4	2.6%	-3.3	-19.4%[46.1 µM]
Cc1ccc(-c2nnc(NCc3nc4ccccc4[nH]3)c3ccccc23)cc1S(=O)(=O)N1CCOCC1	-3.9	?	-7.6	?
CCOC(=O)C1CCCN(C(=O)c2cc3ccc(OC)cc3[nH]2)C1 (stereo unspecified)	22.9*	?	36.1	10.4%
Cc1cccc(C(=O)N/N=C/c2ccc3c(c2)OCO3)n1	17.6	9.1%	40.8	12.1%
COc1ccc(CNS(=O)(=O)c2ccc(N3CCCCS3(=O)=O)cc2)cc1	.	-17.6%[46.1 µM]	.	.
O=C(NC1CCCCCCC1)c1ccco1	18.0*	20.0%	43.0*	?
O=C(N/N=C\c1ccc(Sc2ccccn2)o1)c1cccc(F)c1	18.2*	-10.7%	61.9	?
COc1cccc(OCCNC(=O)c2cccc(OC)c2)c1	7.3	11.3%	1.2	-2.6%
Cc1cc(C(=O)CSc2nnc(N)s2)c(C)n1Cc1cccs1	57.4*	0.355µM*	83.0*	1.58µM*
Cc1ccc2[nH]c3c(=O)n4c(nc3c2c1)SCC4	24.0*	10.8%[46.1 µM]	28.1	-16.8%[46.1 µM]
Cc1ccc(C(=O)Nc2ccc3c(c2)OCCO3)c(C)c1	-3.3	?	-9.4	1.26µM*
Cc1ccc(-c2nc(C=Nc3cccc(C)c3)c(O)o2)cc1	14.0	-5.8%[46.1 µM]	66.6	-10.3%[46.1 µM]
Cc1occc1C(=O)Nc1ccc(S(N)(=O)=O)cc1	7.6	2.5%	13.1	3.1%
CC(=O)Nc1ccc(S(=O)(=O)NC2CCSc3ccccc32)cc1 (stereo unspecified)	8.3	?	14.2	10µM*
CCc1ccc(OCCNC(=O)OCc2ccccc2)cc1	-2.2	-4.7%	39.8	?
CCC(=O)C[C@@H](NC(=O)OC)c1ccc(F)cc1	.	.	.	6.0%[14.2 µM]
O=C(Nc1nc(-c2ccc(Cl)cc2)cs1)C1=COCCO1	.	-25.6%	.	20.7%
C(=N\NC1=Nc2cccc3cccc1c23)/c1ccccc1	86.8*	?	42.7*	?
O=C(/C=C/c1ccc2c(c1)OCO2)Nc1nc2ccc(F)cc2s1	22.0*	.	62.9*	.
COc1ccc(N2CCN(Cc3nc(-c4ccc(C)cc4)no3)CC2)cc1	.	-12.0%[46.1 µM]	.	3.2%[46.1 µM]
COc1cc(/C=C/C(=O)OCC(=O)N2CCCc3ccccc32)ccc1O	.	-26.0%	.	1.26µM*
O=C(CCC1CCCN(C(=O)c2cccnc2)C1)NCc1ccccc1F (stereo unspecified)	17.5*	-10.0%	3.2	-16.1%
SMILES	CHX counter	LASV entry inh	Shiga inhibitor	Marburg entry inh
O=C(CSc1nnc(Cc2ccsc2)o1)c1ccccc1	21.3*	6.7%	54.8	20.8%[46.1 µM]
Cc1cccc(NC(=O)C2Cc3ccccc3O/C2=N\O)c1 (stereo unspecified)	27.1*	.	63.0*	.
C=C(C)C1CC=C(C)/C(=N/NC(=S)Nc2ccccc2)C1 (stereo unspecified)	20.8*	1.4%	27.3	2.9%
CC1(c2ccc3noc(-c4ccccc4)c3c2)OCCO1	-1.3	?	29.9	-14.7%
CSc1n[nH]c(NCc2ccc(C)cc2)n1	40.4*	?	72.4*	-65.2%
COc1ccc(/C=C(/C(=O)Nc2ccccc2C(=O)N2CCCC2)c2ccccc2)cc1	0.9	-17.2%	-5.4	-7.2%
